Structures can show the parent of a compound that is named as a salt.
Tests used:
Conditions in all cases: 20 µM
[1] = test system: Salmonella enterica typhimurium; experiment: growth AUC normalised to DMSO control (fraction of control); higher = less growth inhibition, active = hit call of the paper
Outline: (§1)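 Pathogens passaged twice anaerobically were inoculated at a starting OD578 of 0.01 into pre-reduced mGAM plates with drug at 20 μM and 1% DMSO, sealed with breathable membranes. Haemophilus parainfluenzae medium was supplemented with hemin and NAD. OD578 was read hourly for 24 h, with three biological replicates. Growth-curve AUC was computed by the trapezoidal rule up to the exponential-to-stationary transition and normalised to DMSO controls on the same plate.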

Shigella flexneri = experiment: as above
Outline: as §1

Vibrio cholerae = experiment: as above
Outline: as §1

[2] = test system: Yersinia pseudotuberculosis; experiment: as above
Outline: as §1

P. vulgatus RND KO = experiment: growth AUC normalised to DMSO control (median) (fraction of control); higher = less growth inhibition, active = hit call of the paper
Outline: (§2)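 Strains were passaged twice overnight without oxygen, then grown in mGAM in 96-well plates with each approved-drug library compound at 20 μM and 1% DMSO, starting at OD578 0.01. OD578 was read hourly for 24 h inside an anaerobic incubator. Curves were truncated at entry into stationary phase, and the trapezoidal-rule area under the curve was normalised to same-plate vehicle wells. The value is the median across three biological replicates.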

P. vulgatus WT = experiment: as above
Outline: as §2

[3] = test system: S. enterica typhimurium WT; experiment: as above
Outline: as §2

[4] = test system: S. enterica typhimurium tolC KO; experiment: as above
Outline: as §2

Measured: growth AUC normalised to DMSO control
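For growth AUC normalised to DMSO control (median) in this document: active when median AUC fell below 0.1.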

Cc1cc(C(C)(C)C)cc(C)c1CC1=NCCN1 [Xylometazoline hydrochloride]
inactive: [1] 1.03 | Shigella flexneri 0.999 | Vibrio cholerae 0.999 | [2] 0.989 | P. vulgatus RND KO 1.02 | P. vulgatus WT 1.02 | [3] 0.995 | [4] 0.989

CCOC(=O)C(C)(C)Oc1ccc(Cl)cc1 [Clofibrate]
inactive: [1] 1.03 | Shigella flexneri 1.01 | Vibrio cholerae 1.03 | [2] 1.02 | P. vulgatus RND KO 1.03 | P. vulgatus WT 1.04 | [3] 1 | [4] 0.991

O=C1Cc2cc(CCN3CCN(c4nsc5ccccc45)CC3)c(Cl)cc2N1 [Ziprasidone  hydrochloride monohydrate]
inactive: [1] 1.02 | Shigella flexneri 1.06 | Vibrio cholerae 1.01 | [2] 1 | P. vulgatus RND KO 1.03 | P. vulgatus WT 1.07 | [3] 1.02 | [4] 1

CCN(CC)CCOc1ccc(C(=C(Cl)c2ccccc2)c2ccccc2)cc1 [(Z,E) Clomiphene citrate]
inactive: [1] 1.02 | Shigella flexneri 1.02 | Vibrio cholerae 1.01 | [2] 1.02 | P. vulgatus RND KO 0.902 | P. vulgatus WT 0.964 | [3] 1.01 | [4] 0.983

O=c1[nH]c(=O)n([C@H]2C[C@H](O)[C@@H](CO)O2)cc1F [Floxuridine]
inactive: [3] 0.815 | [4] 0.791
active: [1] 0.713 | Shigella flexneri 0.729 | Vibrio cholerae 0.695 | [2] 0.44 | P. vulgatus RND KO 0.0504 | P. vulgatus WT 0.0573

Cc1cccc(C)c1NC(=O)CN1CCN(CCCC(c2ccc(F)cc2)c2ccc(F)cc2)CC1 [Lidoflazine]
inactive: [1] 1.01 | Shigella flexneri 1.02 | Vibrio cholerae 1.01 | [2] 1.02 | P. vulgatus RND KO 1.04 | P. vulgatus WT 1.04 | [3] 1.01 | [4] 0.938

CC(C)(Oc1ccc(C2CC2(Cl)Cl)cc1)C(=O)O (stereo not drawn) [Ciprofibrate]
inactive: [1] 1.01 | Shigella flexneri 0.998 | Vibrio cholerae 0.997 | [2] 0.995 | P. vulgatus RND KO 0.973 | P. vulgatus WT 0.961 | [3] 0.992 | [4] 0.993

COc1cc(-c2ccc(=O)[nH]n2)ccc1OC(F)F [Zardaverine]
inactive: [1] 0.99 | Shigella flexneri 0.999 | Vibrio cholerae 0.955 | [2] 0.998 | P. vulgatus RND KO 1 | P. vulgatus WT 1.02 | [3] 0.995 | [4] 0.997

CC(C)NC(=N)NC(=N)Nc1ccc(Cl)cc1 [Proguanil hydrochloride]
inactive: [1] 0.959 | Shigella flexneri 0.962 | Vibrio cholerae 0.985 | [2] 0.992 | P. vulgatus RND KO 1 | P. vulgatus WT 1.01 | [3] 0.988 | [4] 0.984

Oc1c(I)cc(Cl)c2cccnc12 [Clioquinol]
active: P. vulgatus WT 0.0312
inactive: [1] 1.03 | Shigella flexneri 0.996 | Vibrio cholerae 1.07 | [2] 1.01 | P. vulgatus RND KO 0.134 | [3] 1.01 | [4] 0.55

C=C[C@H]1CN2CC[C@H]1C[C@@H]2[C@@H](O)c1ccnc2ccc(OC)cc12 [Quinidine hydrochloride monohydrate]
inactive: [1] 0.991 | Shigella flexneri 0.996 | Vibrio cholerae 0.985 | [2] 0.991 | P. vulgatus RND KO 0.998 | P. vulgatus WT 1.03 | [3] 0.99 | [4] 0.997

CCc1cccc2c3c([nH]c12)C(CC)(CC(=O)O)OCC3 (stereo not drawn) [Etodolac]
inactive: [1] 1.01 | Shigella flexneri 1.06 | Vibrio cholerae 1.06 | [2] 1.02 | P. vulgatus RND KO 0.99 | P. vulgatus WT 1.01 | [3] 1.02 | [4] 1.02

CC1(C)O[C@@H]2C[C@H]3[C@@H]4C[C@H](F)C5=CC(=O)C=C[C@]5(C)[C@@]4(F)[C@@H](O)C[C@]3(C)[C@]2(C(=O)CO)O1 [Fluocinolone acetonide]
inactive: [1] 1 | Shigella flexneri 1.01 | Vibrio cholerae 1.02 | [2] 1 | P. vulgatus RND KO 0.975 | P. vulgatus WT 0.967 | [3] 1 | [4] 0.993

CC(C)(C)NCC(O)COc1cccc2c1CC(O)C(O)C2 (stereo not drawn) [Nadolol]
inactive: [1] 0.99 | Shigella flexneri 0.999 | Vibrio cholerae 1 | [2] 1 | P. vulgatus RND KO 1.02 | P. vulgatus WT 1.01 | [3] 1 | [4] 1

Nc1ccc(C(=O)O)c(O)c1 [Aminosalicylic acid]
inactive: [1] 1.03 | Shigella flexneri 1.01 | Vibrio cholerae 0.988 | [2] 0.962 | P. vulgatus RND KO 1.02 | P. vulgatus WT 1 | [3] 1.01 | [4] 1.01

CN1C2CCCC1CC(NC(=O)c1nn(C)c3ccccc13)C2 (stereo not drawn) [Granisetron]
inactive: [1] 1 | Shigella flexneri 1.02 | Vibrio cholerae 1.01 | [2] 1 | P. vulgatus RND KO 1 | P. vulgatus WT 0.987 | [3] 0.982 | [4] 1

Nc1nc(N)c2nc(-c3ccccc3)c(N)nc2n1 [Triamterene]
inactive: [1] 0.942 | Shigella flexneri 1.06 | Vibrio cholerae 0.99 | [2] 0.95 | P. vulgatus RND KO 0.973 | P. vulgatus WT 0.971 | [3] 0.954 | [4] 0.939

CC(=O)O[C@@]12CO[C@@H]1C[C@H](O)[C@@]1(C)C(=O)[C@H](O)C3=C(C)[C@@H](OC(=O)[C@H](O)[C@@H](NC(=O)OC(C)(C)C)c4ccccc4)C[C@@](O)([C@@H](OC(=O)c4ccccc4)[C@H]21)C3(C)C [Docetaxel]
inactive: [1] 0.995 | Shigella flexneri 0.982 | Vibrio cholerae 1.07 | [2] 1.04 | P. vulgatus RND KO 0.904 | P. vulgatus WT 0.92 | [3] 1 | [4] 1

C#C[C@]1(OC(C)=O)CC[C@H]2[C@@H]3CCC4=C[C@@H](OC(C)=O)CC[C@@H]4[C@H]3CC[C@@]21C [Ethynodiol diacetate]
inactive: [1] 0.971 | Shigella flexneri 0.988 | Vibrio cholerae 0.963 | [2] 0.986 | P. vulgatus RND KO 0.922 | P. vulgatus WT 0.954 | [3] 0.997 | [4] 0.941

C=C1c2cccc(O)c2C(O)=C2C(=O)[C@]3(O)C(O)=C(C(N)=O)C(=O)[C@@H](N(C)C)[C@@H]3[C@@H](O)[C@H]12 [Methacycline hydrochloride]
active: [1] 0.00318 | Shigella flexneri 0.0126 | Vibrio cholerae 0.0374 | [2] 0.0389 | P. vulgatus RND KO 0.0122 | P. vulgatus WT 0.00531 | [3] 0.000703 | [4] 0.00224

CC1=C(/C=C/C(C)=C/C=C/C(C)=C/C(=O)O)C(C)(C)CCC1 [Retinoic acid]
inactive: [1] 1 | Shigella flexneri 0.994 | Vibrio cholerae 1 | [2] 0.998 | P. vulgatus RND KO 0.996 | P. vulgatus WT 0.992 | [3] 1 | [4] 0.993

CC(C)Cn1cnc2c(N)nc3ccccc3c21 [Imiquimod]
inactive: [1] 1.02 | Shigella flexneri 1.05 | Vibrio cholerae 1.06 | [2] 1.01 | P. vulgatus RND KO 0.986 | P. vulgatus WT 0.951 | [3] 0.997 | [4] 0.994

Cc1ccc(NC(=O)c2ccc(CN3CCN(C)CC3)cc2)cc1Nc1nccc(-c2cccnc2)n1 [Imatinib]
inactive: [1] 1.03 | Shigella flexneri 1.06 | Vibrio cholerae 1.12 | [2] 0.991 | P. vulgatus RND KO 1.12 | P. vulgatus WT 1.09 | [3] 1.03 | [4] 0.259

CC[N+](C)(C)Cc1ccccc1Br [Bretylium tosylate]
inactive: [1] 1 | Shigella flexneri 1.01 | Vibrio cholerae 1.02 | [2] 1.02 | P. vulgatus RND KO 0.995 | P. vulgatus WT 1.03 | [3] 1 | [4] 0.999

CCSc1ccc2c(c1)N(CCCN1CCN(C)CC1)c1ccccc1S2 [Thiethylperazine maleate]
inactive: [1] 1 | Shigella flexneri 1.02 | Vibrio cholerae 0.983 | [2] 0.99 | P. vulgatus RND KO 1 | P. vulgatus WT 1 | [3] 0.996 | [4] 0.91

CCCCOc1cc(C(=O)OCCN(CC)CC)ccc1N [Benoxinate hydrochloride]
inactive: [1] 1 | Shigella flexneri 0.991 | Vibrio cholerae 0.936 | [2] 0.992 | P. vulgatus RND KO 1 | P. vulgatus WT 0.977 | [3] 0.978 | [4] 0.991

CC(Oc1ccccc1)C(=O)N[C@@H]1C(=O)N2[C@@H]1SC(C)(C)[C@@H]2C(=O)O (stereo partly drawn) [Phenethicillin potassium salt]
active: [2] 0.898 | P. vulgatus RND KO 0.0155 | P. vulgatus WT 0.00969 | [4] 0.00227
inactive: [1] 1.01 | Shigella flexneri 1.02 | Vibrio cholerae 1 | [3] 1

CN(C)CCCN1c2ccccc2Sc2ccc(Cl)cc21 [Chlorpromazine hydrochloride]
active: Vibrio cholerae 0.877
inactive: [1] 0.996 | Shigella flexneri 0.983 | [2] 0.985 | P. vulgatus RND KO 0.924 | P. vulgatus WT 0.903 | [3] 1 | [4] 0.962

CC(=O)O[C@]1(C(C)=O)CC[C@H]2[C@@H]3C=C(Cl)C4=CC(=O)CC[C@]4(C)[C@H]3CC[C@@]21C [Chlormadinone acetate]
inactive: [1] 0.989 | Shigella flexneri 0.993 | Vibrio cholerae 1 | [2] 1 | P. vulgatus RND KO 0.945 | P. vulgatus WT 0.977 | [3] 0.998 | [4] 0.981

CN(C)CCN(Cc1ccccc1)c1ccccn1 [Tripelennamine hydrochloride]
inactive: [1] 1 | Shigella flexneri 0.993 | Vibrio cholerae 1.01 | [2] 0.973 | P. vulgatus RND KO 0.982 | P. vulgatus WT 0.985 | [3] 0.965 | [4] 1

CCN(CCO)CCCC(C)Nc1ccnc2cc(Cl)ccc12 (stereo not drawn) [Hydroxychloroquine sulfate]
inactive: [1] 1 | Shigella flexneri 0.988 | Vibrio cholerae 1.01 | [2] 1.01 | P. vulgatus RND KO 1.02 | P. vulgatus WT 1.01 | [3] 1 | [4] 0.995

From the supplement of paper PMC12350171
